From PubChem BioAssay (NCI) come the findings set out here.

Each structure is given as a SMILES string. The panel holds about 83,000 compounds, 20% with a hit somewhere; the sample as a whole holds those more often.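 Testing used 96-well plates and a 48-hour single-concentration exposure. Example: -40 means 40% of the starting cells died.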 Values without a mark were called inactive. The source made the active and inactive calls. Rule for the calls: active = growth percent below 10; inactive = the rest.

Holding throughout (test): NCI-60 one-dose screen, 48 h (100 = growth as untreated, 0 = no growth, -100 = all killed)
In one assay the test system is DU-145 prostate. As to conditions: 10 µM unless noted.
The subject of the next assay is K-562 leukemia. As to conditions: 10 µM unless noted.
The next assay relates to MALME-3M melanoma. As to conditions: 10 µM unless noted.
The subject of a further assay is MDA-MB-231 breast. As to conditions: 10 µM unless noted.
The test system of a further assay is RXF 393 renal. As to conditions: 10 µM unless noted.
The next assay has as its system SF-268 CNS. As to conditions: 10 µM unless noted.
The subject of another assay is SF-295 CNS. As to conditions: 10 µM unless noted.
The test system of another assay is SF-539 CNS. As to conditions: 10 µM unless noted.
For a further assay, the system named is UACC-257 melanoma. As to conditions: 10 µM unless noted.
A further assay deals with M14 melanoma. As to conditions: 10 µM unless noted.
For another assay, the system named is HCT-15 colon. As to conditions: 10 µM unless noted.
The next assay has as its system HT29 colon. As to conditions: 10 µM unless noted.
The subject of another assay is SNB-75 CNS. As to conditions: 10 µM unless noted.
In the next assay the test system is SNB-19 CNS. As to conditions: 10 µM unless noted.
A further assay concerns U251 CNS. As to conditions: 10 µM unless noted.
The next assay concerns PC-3 prostate. As to conditions: 10 µM unless noted.
For another assay, the system named is SK-MEL-5 melanoma. As to conditions: 10 µM unless noted.
The next assay relates to UACC-62 melanoma. As to conditions: 10 µM unless noted.
The test system of another assay is LOX IMVI melanoma. As to conditions: 10 µM.
The subject of a further assay is SK-MEL-28 melanoma. As to conditions: 10 µM unless noted.

`COCOc1ccc2c(=O)c(C)c(C(=O)N[C@@H](Cc3ccccc3)C(O)C(=O)NCCc3ccc(OC)cc3)oc2c1` (some centres undefined): the growth is 106% in the assay with DU-145 prostate; 84.1% in the assay with K-562 leukemia; 111% in the assay with MALME-3M melanoma; 99% in the assay with MDA-MB-231 breast; 99.1% with RXF 393 renal; 120% in the assay on SF-268 CNS. For the same molecule, the growth is 107% in the assay on SF-295 CNS; 109% in the assay with SF-539 CNS; 116% with UACC-257 melanoma; 118% in the assay with M14 melanoma; 102% in the assay on HCT-15 colon; 113% with HT29 colon. Also, the growth in the assay on SNB-75 CNS is 125%; in the assay with SNB-19 CNS it was 96%; in the assay with U251 CNS it was 106%; with PC-3 prostate, 110%; in the assay with SK-MEL-5 melanoma, 99.4%; in the assay with UACC-62 melanoma, 102%.
Turning to `COC(=O)C[C@](O)(CCCC(C)(C)O)C(=O)O[C@H]1C(OC)=C[C@@]23CCCN2CCc2cc4c(cc2[C@@H]13)OCO4`, the growth with DU-145 prostate was -11.7% (active); in the assay with K-562 leukemia, 4.68% (active); in the assay with MALME-3M melanoma, -43.8% (active); in the assay on MDA-MB-231 breast, -20.4% (active); with RXF 393 renal, -31.8% (active); in the assay on SF-268 CNS, -6.53% (active). For the same molecule, the growth with SF-295 CNS was -22.8% (active); with SF-539 CNS, -50.8% (active); with UACC-257 melanoma, -28.2% (active); in the assay on M14 melanoma it was -71.4% (active); in the assay with HCT-15 colon, 0.83% (active); with HT29 colon, -48.3% (active). The growth in the assay with SNB-75 CNS was -48.9% (active); in the assay on SNB-19 CNS, -26.8% (active); with U251 CNS, -23.4% (active); in the assay with PC-3 prostate, -15.1% (active); in the assay on SK-MEL-5 melanoma, -71.9% (active); in the assay on UACC-62 melanoma it was -18.5% (active). The growth in the assay with LOX IMVI melanoma is -82.4% (active).
Regarding `Cn1cc(-c2cc(N)n3nc(-c4cn(C)c5ccc(Cl)cc45)cc3n2)c2ccccc21`, the growth with DU-145 prostate is 111%; with K-562 leukemia, 108%; in the assay with MALME-3M melanoma, 104%; in the assay on MDA-MB-231 breast, 107%; with RXF 393 renal, 115%; in the assay with SF-268 CNS, 107%. Also, the growth in the assay on SF-295 CNS is 97.2%; in the assay with SF-539 CNS it was 105%; with UACC-257 melanoma, 102%; in the assay on M14 melanoma, 102%; with HCT-15 colon it was 100%; with HT29 colon it was 105%. Moreover, the growth with SNB-75 CNS is 89%; with SNB-19 CNS it was 108%; in the assay with U251 CNS, 103%; in the assay on PC-3 prostate it was 110%; in the assay on SK-MEL-5 melanoma, 98.5%; in the assay on UACC-62 melanoma, 98.2%. For the same molecule, the growth with LOX IMVI melanoma was 110%.
As for `N/C(=N\c1nc2ccccc2s1)NC(=O)Nc1ccc(Cl)cc1Cl`, the growth is -74.2% (active) in the assay on DU-145 prostate; 9.51% (active) with K-562 leukemia; -75.2% (active) in the assay on MALME-3M melanoma; -83.4% (active) in the assay with MDA-MB-231 breast; -84% (active) in the assay with RXF 393 renal; -2.76% (active) in the assay with SF-268 CNS. The growth in the assay with SF-295 CNS was -98.5% (active); in the assay with SF-539 CNS, -78.2% (active); in the assay on UACC-257 melanoma it was 18.8%; in the assay with M14 melanoma, -53.6% (active); in the assay with HCT-15 colon, -25.7% (active); in the assay on HT29 colon, -90.1% (active). Besides, the growth is -68.8% (active) in the assay on SNB-75 CNS; -23.5% (active) with SNB-19 CNS; -97.9% (active) in the assay on U251 CNS; -2.3% (active) in the assay with PC-3 prostate; -56.5% (active) with SK-MEL-5 melanoma; -49.8% (active) in the assay with UACC-62 melanoma. For the same molecule, the results for the growth with LOX IMVI melanoma and in the assay on SK-MEL-28 melanoma were -96.8% (active) and -33.2% (active), respectively.
Regarding `C#CCOc1cc(N(CC)CC)ccc1C(C(=O)NC(C)(C)C)N(C(=O)C1CCc2cc(F)ccc2O1)c1ccc(F)cc1` (centres undefined), the growth in the assay on DU-145 prostate is 65.3%; in the assay with K-562 leukemia it was 23.6%; in the assay with MALME-3M melanoma, 65.6%; in the assay on MDA-MB-231 breast, 51%; in the assay on RXF 393 renal, 57.3%; in the assay with SF-268 CNS it was 47.7%. The growth with SF-295 CNS is 41.5%; in the assay with SF-539 CNS, 66.2%; in the assay with UACC-257 melanoma, 40.3%; in the assay on M14 melanoma it was 46.4%; in the assay on HCT-15 colon it was 44.6%; in the assay on HT29 colon, 61%. Besides, the growth in the assay with SNB-75 CNS was 60.5%; in the assay with SNB-19 CNS it was 41.6%; in the assay with U251 CNS, 37.9%; in the assay on PC-3 prostate, 17.6%; in the assay on SK-MEL-5 melanoma, 33.9%; with UACC-62 melanoma, 35.5%. Further, the values for the growth in the assay on LOX IMVI melanoma and with SK-MEL-28 melanoma were 42.3% and 66.7%, respectively.
For `COc1cc2c(c(OC)c1OC)C(=O)CC(c1cccc(NC(=O)c3cccc(NC(=O)[C@H](C)NC(=O)OC(C)(C)C)c3)c1)O2` (some centres undefined), the growth in the assay on DU-145 prostate is 61.7%; with K-562 leukemia it was 40.7%; in the assay on MALME-3M melanoma, 70.3%; with MDA-MB-231 breast it was 69%; with RXF 393 renal, 90%; in the assay with SF-268 CNS, 53.6%. The growth with SF-295 CNS was 65.9%; in the assay with SF-539 CNS it was 85.2%; in the assay on UACC-257 melanoma, 77%; in the assay on M14 melanoma, 76%; in the assay with HCT-15 colon, 44.2%; in the assay with HT29 colon it was 62.2%. Further, the growth in the assay with SNB-75 CNS was 64.6%; with SNB-19 CNS, 78.8%; in the assay with U251 CNS, 78.1%; in the assay with PC-3 prostate, 45.6%; with SK-MEL-5 melanoma, 25.9%; with UACC-62 melanoma it was 39.7%.
Turning to `C#CCOc1cc(N(CC)CC)ccc1C(C(=O)NC(C)(C)C)N(C(=O)C1CCc2cc(F)ccc2O1)c1cc(C)cc(C)c1` (centres undefined), the growth in the assay with DU-145 prostate is 58.1%; in the assay on K-562 leukemia, 16.4%; in the assay on MALME-3M melanoma, 59.4%; in the assay on MDA-MB-231 breast, 46.7%; in the assay with RXF 393 renal, 42.9%; in the assay on SF-268 CNS, 38.2%. For the same molecule, the growth in the assay with SF-295 CNS was 33.5%; with SF-539 CNS it was 53.5%; with UACC-257 melanoma it was 42.5%; in the assay on M14 melanoma it was 39.9%; in the assay with HCT-15 colon, 31.9%; with HT29 colon it was 40.4%. Also, the growth is 45.7% in the assay on SNB-75 CNS; 38.3% in the assay with SNB-19 CNS; 19.5% in the assay with U251 CNS; 13.2% with PC-3 prostate; 44.7% in the assay with SK-MEL-5 melanoma; 33.8% in the assay on UACC-62 melanoma. Besides, the growth is 32.5% in the assay on LOX IMVI melanoma and 62.9% with SK-MEL-28 melanoma.
